# TDP1 cell noCPT = qHTS for Inhibitors of human tyrosyl-DNA phosphodiesterase 1 (TDP1): qHTS in cells in absence of CPT; DT40 Tdp1-/- hTDP1 cells, no CPT, ATP luminescence, 48 h; Potency, µM (doses to about 46.2 µM), inactives show at the highest dose activity change, negative = growth inhibition, most hits filed as inhibitors; actives 15% (n = 420,000); further: potency means the concentration at half of the fitted maximal effect; on the % scale 0 is the no-effect control and ±100 the full control effect; nearly all actives have a fitted effect of over 55% in size
#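 Growth of hTDP1-complemented DT40 Tdp1-knockout cells is measured by ATP luminescence after at least 48 hr compound exposure at 37 °C, with DMSO substituting for the 20 nM CPT used in the parallel screen.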
# MCF10A rereplic = A quantitative high throughput screen for small molecules that induce DNA re-replication in MCF 10a normal breast cells; MCF 10A DNA re-replication, Hoechst nuclear intensity, 48 h; AID 624296, 2012; Potency, µM (series often up to 46.1 µM), for the others: at the highest dose activity, positive = re-replication, most hits filed as activators; actives 2.9% (n = 350,000); further: potency means the concentration at half of the fitted maximal effect; % of control where 0% means no effect; nearly all actives have a fitted effect of over 50% in size
# Chronic BCR inh = qHTS Assay to Find Inhibitors of Chronic Active B-Cell Receptor Signaling | ABC-DLBCL IkBa-CBG/CBR reporter, luminescence ratio, 4 h | Potency, µM (titrated, usually from 46.1 µM), for inactives: at the highest dose activity change, negative = inhibition, usual class: inhibitors | actives 0.05% (n = 340,000); active means well fitted inhibition curve with a large enough effect in the signal ratio, with a control signal flat, not every such curve was filed as active; inconclusive means small, poorly fitted or top-dose-only effect, or effect the other way, or a change in a side signal; the % refers to the signal ratio;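 further: potency means the concentration at half of the fitted maximal effect; plate controls were basal doxycycline-induced cells for no effect and cells given 10 µM MG132 for full effect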
#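 Doxycycline induced both beetle luciferases in TMD8 lymphoma cells; IKK-driven degradation limits the IkappaBalpha-fused green signal, while red luminescence normalises for cell number and nonspecific effects. Compounds tested up to 46 uM, 4 hrs.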
# TDP1 cell CPT = qHTS for Inhibitors of human tyrosyl-DNA phosphodiesterase 1 (TDP1): qHTS in cells in presence of CPT; actives 12% (n = 420,000); AID 686979, 2013; Potency, µM (titrated, usually from 46.2 µM), inactives show at the top dose activity change, negative = growth inhibition, usual class: inhibitors; chicken DT40 Tdp1-/-;hTDP1 cells + 20 nM CPT, ATP luminescence, 48 h; further: potency means the concentration at half of the fitted maximal effect; on the % scale 0 is the no-effect control and ±100 the full control effect; nearly all actives have a fitted effect of over 55% in size
#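 Cell growth measured by CellTiter-Glo luminescence after a minimum 48 h, 37 C compound exposure with 20 nM CPT in Tdp1-knockout DT40 cells stably expressing hTDP1, seeded 400/well; qHTS titration format.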
# SW480 rerep = A quantitative high throughput screen for small molecules that induce DNA re-replication in SW480 colon adenocarcinoma cells; AID 624297, 2012; Potency, µM (titrated, usually from 46.1 µM), inactives show at the top dose re-replication activation, hits mostly activators; SW480 DNA re-replication, Hoechst DNA content imaging, 48 h; actives 1.8% (n = 340,000); further: potency means the concentration at half of the fitted maximal effect; % of control where 0% means no effect; nearly all actives have a fitted effect of over 55% in size
#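 Compounds, transferred as 23 nL by pin tool, were incubated with cells for 48 hr; DNA content per nucleus was then quantified by Hoechst staining and fluorescence plate imaging.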
# IL1B secr inh = qHTS for Inhibitors of Inflammasome Signaling: IL-1-beta AlphaLISA Primary Screen; THP-1 LPS/ATP IL-1B secretion, AlphaLISA, 16 h; active compounds read low; actives 4.7% (n = 360,000); activity change, % at 57.5 µM; AID 743279, 2014; in the data active means activity change below about -50%; inconclusive means mostly about -30% to -49%; further: on the % scale 0 is the no-effect control and ±100 the full control effect
#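 Secreted IL-1B measured by AlphaLISA bead assay after 16 h compound exposure of THP-1 cells; compounds (final up to 57.5 uM) added 1 h before LPS (250 ng/mL) and ATP (1.25 mM) stimulation; lower signal means less secretion.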
# The depositor's hits bear a star; ? = inconclusive; / = no result shown; ! = repeats disagree; [ ] = remark or other dose. Only some compounds are listed: those with a hit (about 19% of all), similar ones and a draw of the others. Unless noted, the call rests on the fitted dose curve; in most records, active means well fitted curve in the direction sought with a large enough effect; inconclusive means small, poorly fitted or top-dose-only effect, or another doubt; inactive means no such curve, though single readings can be large; an effect the other way counts as inactive or inconclusive.
SMILES,TDP1 cell noCPT,MCF10A rereplic,Chronic BCR inh,TDP1 cell CPT,SW480 rerep,IL1B secr inh
O=C(Nc1ccc(N2CCCC2)cc1)c1cc(Br)ccc1Cl,4.61µM*,?,?,3.66µM*,?,-23.8
c1ccc(COc2cccc(-c3cc4nc(NCCOc5ccccc5)ccn4n3)c2)cc1,?,/,/,?,/,-29.8
CCCC(C)(C)C(=O)N1CCC1(C)C(=O)Nc1cccc2ccccc12 (centres undefined),10.3µM*,/,/,20.6µM*,/,10.0
CC(C)=CCC[C@H](C)C[C@@H]1Cc2[nH]c(=S)[nH]c(=O)c2[C@@H](c2ccc(F)cc2)O1,25.9µM*,/,/,?,/,86.3
Cc1ccc(/C=C/C(=O)N2CCCN(C(=O)/C=C/c3ccc(C)cc3)CC2)cc1,14.6µM*,?,-3.0%,?,8.1%,-17.1
CCC(CN)CC(C)CCNCC(O)CNCC(C)CC(CC)CN (centres undefined),3.1%,/,/,-1.2%,/,/
CNC1CC(N)[C@H](O)[C@@H](O[C@@H]2OC(CO)C3OC4(OC(C(N)CO)C(O)C(O)C4O)O[C@@H]3[C@H]2O)C1O (some centres undefined),/,27.6%,/,/,-1.5%,/
O=C(/C=C/c1ccc(S(=O)(=O)N2CCOCC2)cc1)N1CCN(c2ccc(F)cc2)CC1,3.66µM*,-0.6%,?,7.31µM*,-11.9%,-2.4
CCOC(=O)C1(CC2CCCCO2)CCN(Cc2c(C)cc(C)cc2-n2cccn2)CC1 (centres undefined),29.1µM*,9.2%,?,?,-2.4%,28.0
Cn1nnnc1SCC1=C(C(=O)O)N2C(=O)C(NC(=O)Cn3nc(C(F)F)cc3C3CC3)C2SC1 (centres undefined),11.6%,0.581µM*,-14.4%,-8.0%,2.4%,1.6
COc1ccc(OC)c(S(=O)(=O)N2CCC(C(=O)N3CCc4ccccc4C3)CC2)c1,23.1µM*,18.8%,0.8%,?,-2.4%,-17.4
CNC(C)C#Cc1c(-c2cc(OC)c(OC)c(OC)c2)noc1C (centres undefined),15.8µM*,-7.2%,?,?,9.6%,33.5
OCCN1CCN(c2ncnc3sc(-c4ccccc4)cc23)CC1,14.6µM*,?,-14.9%,?,14.2%,-93.3*
CCN(C(=O)Cn1c(=O)oc2cc(S(=O)(=O)N3CCCCC3)ccc21)c1ccccc1,-27.9%,/,/,-5.6%,/,/
NC(=O)c1cccc(-c2coc3c(C(=O)NCCc4ccccc4)cccc23)c1,?,/,/,?,/,6.0
CCCCSCCCNC(=O)c1c[nH]c2ccc(S(=O)(=O)Nc3cccc(OC)c3)cc2c1=O,20.6µM*,/,3.1%,20.6µM*,/,/
Cc1nonc1OCCN1CCN(c2ccc([N+](=O)[O-])cc2)CC1,?,0.1%,9.3%,?,-2.2%,-4.8
CC(O)CNc1ccc(-c2n[nH]c(=O)c3ccccc23)cc1[N+](=O)[O-] (centres undefined),?,12.3%,-8.0%,?,5.9%,12.7
COCCNC(=O)/C(C#N)=C/c1c(N2CCN(c3ccc(OC)cc3)CC2)nc2c(C)cccn2c1=O,23.1µM*,121.6%,-3.6%,23.1µM*,?,?
COC(=O)c1cn(C(=O)c2cc(Cl)ccc2Cl)c2ccccc12,-25.9%,5.9%,-0.2%,-22.9%,2.1%,22.2
CC(=O)Nc1cc(-c2ccccc2CN(C)C)cn2c(-c3ccc(C(C)=O)cc3)cnc12,16.4µM*,/,/,?,/,68.2
COc1cccc(CNC(=O)c2cc(S(=O)(=O)N3CCOCC3)cn2C)c1,1.3%,-4.9%,?,20.6µM*,3.1%,?
Cn1c(=S)[nH]c2sc3c(c2c1=O)CCC(C(C)(C)C)C3 (centres undefined),/,/,8.6%,/,/,/
CCOC(=O)c1c(NC(=O)CN2C(=O)NC3(CCCC3)C2=O)sc(C)c1CC,?,10.4%,?,?,7.2%,-56.8*
COc1ccc2cc(C(=O)N(C)CC(=O)Nc3ccccc3Br)ccc2c1,-19.4%,5.6%,-14.4%,?,13.9%,-11.0
SMILES,TDP1 cell noCPT,MCF10A rereplic,Chronic BCR inh,TDP1 cell CPT,SW480 rerep,IL1B secr inh
O=C(CC1OC(=O)c2ccccc21)Nc1ccccc1N1CCOCC1 (centres undefined),-24.9%,-2.4%,-1.5%,27.8%,-1.3%,-12.0
O=C(Nc1ccccc1)Nc1cc(OCC(F)(F)F)cc(OCC(F)(F)F)c1,2.91µM*,20.6µM*,?,4.11µM*,15.1%,-103.3*
CN(CC(=O)Nc1cccc(F)c1)CC(=O)Nc1cccc(S(=O)(=O)N2CCCCC2)c1,20.6µM*,1.9%,4.6%,?,1.1%,-22.6
O=C(N/N=C/c1cccnc1)c1cc(-c2ccccc2OCc2ccccc2)n[nH]1,23.1µM*,14.6µM*,?,?,?,-23.2
Cc1cc(NS(=O)(=O)c2ccc(NC(=O)COc3c(C)cc(Br)cc3C)cc2)no1,23.1µM*,3.2%,?,20.6µM*,-18.3%,35.0
O=c1c2[nH]c3ccc(F)cc3c2ncn1CCC1=CCCCC1,-14.3%,-3.2%,?,-3.1%,-2.9%,-10.0
CCC(c1nnnn1Cc1ccc(OC)cc1)N1CCN(c2ccc(OC)cc2)CC1 (centres undefined),-28.4%,?,-17.8%,0.3%,2.2%,12.7
O=[N+]([O-])c1cc(/C=N/O)ccc1Oc1cccc(Cl)c1,-9.2%,-8.6%,?,1.1%,?,-14.9
CN(C)CCNc1ccc(-c2nn(C)c(=O)c3ccccc23)cc1[N+](=O)[O-],23.1µM*,-0.7%,-1.2%,?,-4.3%,-4.2
